Data reported in ChEMBL document CHEMBL2218924, “A broad activity screen in support of a chemogenomic map for kinase signalling research and drug discovery” (Biochem J, 2013).

Key:
[1] = biological target: Homeodomain-interacting protein kinase 3 (Homo sapiens) (UniProt Q9H422); settings: at 10 µM
[2] = biological target: T1, Serine/threonine-protein kinase haspin (Homo sapiens) (UniProt Q8TF76); settings: at 1 µM
T1 sequence (whole entry): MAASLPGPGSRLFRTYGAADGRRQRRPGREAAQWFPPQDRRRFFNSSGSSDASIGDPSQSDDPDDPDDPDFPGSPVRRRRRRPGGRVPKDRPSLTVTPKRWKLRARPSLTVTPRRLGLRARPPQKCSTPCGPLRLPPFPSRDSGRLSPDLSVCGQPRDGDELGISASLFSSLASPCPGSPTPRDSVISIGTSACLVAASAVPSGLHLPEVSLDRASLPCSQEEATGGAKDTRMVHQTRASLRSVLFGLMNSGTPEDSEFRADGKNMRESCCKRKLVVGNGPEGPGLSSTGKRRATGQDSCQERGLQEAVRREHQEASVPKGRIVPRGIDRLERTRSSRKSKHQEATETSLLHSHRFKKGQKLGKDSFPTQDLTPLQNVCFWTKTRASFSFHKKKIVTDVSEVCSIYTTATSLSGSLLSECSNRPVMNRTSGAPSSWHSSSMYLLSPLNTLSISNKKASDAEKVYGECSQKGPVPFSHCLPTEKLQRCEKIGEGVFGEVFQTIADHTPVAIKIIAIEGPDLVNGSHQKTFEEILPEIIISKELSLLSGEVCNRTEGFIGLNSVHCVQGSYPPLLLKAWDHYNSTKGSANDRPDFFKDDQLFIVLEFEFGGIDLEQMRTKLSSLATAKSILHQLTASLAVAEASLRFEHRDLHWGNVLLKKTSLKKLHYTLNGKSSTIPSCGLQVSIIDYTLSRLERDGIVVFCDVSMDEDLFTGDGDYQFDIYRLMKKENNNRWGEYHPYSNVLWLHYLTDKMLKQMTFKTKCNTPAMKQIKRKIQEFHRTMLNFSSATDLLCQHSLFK

[3] = biological target: T1, Serine/threonine-protein kinase haspin (Homo sapiens); settings: at 10 µM
[4] = biological target: Tyrosine-protein kinase HCK (Homo sapiens) (UniProt P08631); settings: at 1 µM
[5] = biological target: Tyrosine-protein kinase HCK (Homo sapiens) (UniProt P08631); settings: at 10 µM
[6] = biological target: Tyrosine-protein kinase HCK (Homo sapiens) (UniProt P08631); settings: at 1 µM; remark: listed apart in the source
[7] = biological target: Tyrosine-protein kinase HCK (Homo sapiens) (UniProt P08631); settings: at 10 µM; remark: listed apart in the source
[8] = biological target: Insulin-like growth factor 1 receptor (Homo sapiens) (UniProt P08069); settings: at 1 µM
[9] = biological target: Insulin-like growth factor 1 receptor (Homo sapiens) (UniProt P08069); settings: at 10 µM
[10] = biological target: T2, Protein kinase C zeta type (Homo sapiens) (UniProt Q05513); settings: at 10 µM
T2 sequence (whole entry): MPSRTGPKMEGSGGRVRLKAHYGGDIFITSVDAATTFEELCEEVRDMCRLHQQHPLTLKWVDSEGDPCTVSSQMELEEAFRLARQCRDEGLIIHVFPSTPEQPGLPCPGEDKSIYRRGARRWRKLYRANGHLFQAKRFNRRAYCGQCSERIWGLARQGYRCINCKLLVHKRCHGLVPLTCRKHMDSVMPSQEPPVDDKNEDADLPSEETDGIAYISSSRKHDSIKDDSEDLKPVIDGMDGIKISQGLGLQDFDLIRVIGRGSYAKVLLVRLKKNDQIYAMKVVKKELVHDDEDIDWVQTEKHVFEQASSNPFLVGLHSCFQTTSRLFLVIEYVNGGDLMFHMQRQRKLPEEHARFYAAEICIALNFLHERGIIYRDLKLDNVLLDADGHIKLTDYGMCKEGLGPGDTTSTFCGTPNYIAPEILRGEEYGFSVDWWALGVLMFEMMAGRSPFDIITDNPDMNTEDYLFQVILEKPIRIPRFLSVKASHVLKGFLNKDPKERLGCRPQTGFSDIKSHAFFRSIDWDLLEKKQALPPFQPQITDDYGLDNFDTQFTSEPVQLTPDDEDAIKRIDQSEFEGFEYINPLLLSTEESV

[11] = biological target: Protein kinase C theta type (Homo sapiens) (UniProt Q04759); settings: at 1 µM
[12] = biological target: Protein kinase C theta type (Homo sapiens) (UniProt Q04759); settings: at 10 µM
[13] = biological target: Protein kinase C eta type (Homo sapiens) (UniProt P24723); settings: at 1 µM
[14] = biological target: Protein kinase C eta type (Homo sapiens) (UniProt P24723); settings: at 10 µM
[15] = biological target: T3, Protein kinase C iota type (Homo sapiens) (UniProt P41743); settings: at 1 µM
T3 sequence (whole entry): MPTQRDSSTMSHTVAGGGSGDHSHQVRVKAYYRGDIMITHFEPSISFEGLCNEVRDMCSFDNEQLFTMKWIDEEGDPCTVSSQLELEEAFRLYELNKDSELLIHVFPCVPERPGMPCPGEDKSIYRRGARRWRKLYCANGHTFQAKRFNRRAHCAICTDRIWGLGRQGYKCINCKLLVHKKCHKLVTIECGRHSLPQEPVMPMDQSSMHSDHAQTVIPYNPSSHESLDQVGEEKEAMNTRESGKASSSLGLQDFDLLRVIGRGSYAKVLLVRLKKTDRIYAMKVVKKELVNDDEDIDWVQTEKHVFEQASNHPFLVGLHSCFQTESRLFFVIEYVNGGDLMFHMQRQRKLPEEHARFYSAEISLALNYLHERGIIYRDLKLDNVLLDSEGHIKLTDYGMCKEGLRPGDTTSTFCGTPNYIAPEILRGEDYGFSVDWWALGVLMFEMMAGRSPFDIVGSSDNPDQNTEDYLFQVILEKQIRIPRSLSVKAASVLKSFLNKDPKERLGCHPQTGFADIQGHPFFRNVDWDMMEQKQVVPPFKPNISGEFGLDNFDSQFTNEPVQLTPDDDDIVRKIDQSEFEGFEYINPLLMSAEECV

[16] = biological target: T3, Protein kinase C iota type (Homo sapiens); settings: at 10 µM
[17] = biological target: T4, Serine/threonine-protein kinase D2 (Homo sapiens) (UniProt Q9BZL6); settings: at 1 µM
T4 sequence (whole entry): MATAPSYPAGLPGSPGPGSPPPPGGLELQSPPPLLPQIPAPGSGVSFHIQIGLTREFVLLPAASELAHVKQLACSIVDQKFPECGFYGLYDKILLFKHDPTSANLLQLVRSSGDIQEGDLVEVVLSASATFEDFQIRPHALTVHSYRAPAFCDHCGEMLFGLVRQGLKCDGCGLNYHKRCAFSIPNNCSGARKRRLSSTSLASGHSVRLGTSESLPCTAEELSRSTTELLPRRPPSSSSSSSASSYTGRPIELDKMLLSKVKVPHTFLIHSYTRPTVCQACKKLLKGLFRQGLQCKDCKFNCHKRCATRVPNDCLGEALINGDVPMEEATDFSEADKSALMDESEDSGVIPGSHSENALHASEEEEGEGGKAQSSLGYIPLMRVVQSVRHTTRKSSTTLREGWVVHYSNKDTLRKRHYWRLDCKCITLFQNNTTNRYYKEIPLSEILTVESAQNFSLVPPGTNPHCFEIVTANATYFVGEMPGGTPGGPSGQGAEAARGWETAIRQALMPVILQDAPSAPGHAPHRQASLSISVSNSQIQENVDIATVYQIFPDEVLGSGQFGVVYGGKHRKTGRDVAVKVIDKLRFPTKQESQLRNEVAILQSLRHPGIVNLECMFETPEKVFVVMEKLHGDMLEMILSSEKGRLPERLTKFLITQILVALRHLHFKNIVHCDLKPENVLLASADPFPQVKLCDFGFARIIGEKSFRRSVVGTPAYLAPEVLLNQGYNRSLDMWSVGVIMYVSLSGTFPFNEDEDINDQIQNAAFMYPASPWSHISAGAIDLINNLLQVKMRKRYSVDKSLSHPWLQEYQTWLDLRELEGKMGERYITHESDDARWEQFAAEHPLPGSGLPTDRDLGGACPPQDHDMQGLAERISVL

[18] = biological target: T4, Serine/threonine-protein kinase D2 (Homo sapiens); settings: at 10 µM
[19] = biological target: T5, Serine/threonine-protein kinase D1 (Homo sapiens) (UniProt Q15139); settings: at 1 µM
T5 sequence (whole entry): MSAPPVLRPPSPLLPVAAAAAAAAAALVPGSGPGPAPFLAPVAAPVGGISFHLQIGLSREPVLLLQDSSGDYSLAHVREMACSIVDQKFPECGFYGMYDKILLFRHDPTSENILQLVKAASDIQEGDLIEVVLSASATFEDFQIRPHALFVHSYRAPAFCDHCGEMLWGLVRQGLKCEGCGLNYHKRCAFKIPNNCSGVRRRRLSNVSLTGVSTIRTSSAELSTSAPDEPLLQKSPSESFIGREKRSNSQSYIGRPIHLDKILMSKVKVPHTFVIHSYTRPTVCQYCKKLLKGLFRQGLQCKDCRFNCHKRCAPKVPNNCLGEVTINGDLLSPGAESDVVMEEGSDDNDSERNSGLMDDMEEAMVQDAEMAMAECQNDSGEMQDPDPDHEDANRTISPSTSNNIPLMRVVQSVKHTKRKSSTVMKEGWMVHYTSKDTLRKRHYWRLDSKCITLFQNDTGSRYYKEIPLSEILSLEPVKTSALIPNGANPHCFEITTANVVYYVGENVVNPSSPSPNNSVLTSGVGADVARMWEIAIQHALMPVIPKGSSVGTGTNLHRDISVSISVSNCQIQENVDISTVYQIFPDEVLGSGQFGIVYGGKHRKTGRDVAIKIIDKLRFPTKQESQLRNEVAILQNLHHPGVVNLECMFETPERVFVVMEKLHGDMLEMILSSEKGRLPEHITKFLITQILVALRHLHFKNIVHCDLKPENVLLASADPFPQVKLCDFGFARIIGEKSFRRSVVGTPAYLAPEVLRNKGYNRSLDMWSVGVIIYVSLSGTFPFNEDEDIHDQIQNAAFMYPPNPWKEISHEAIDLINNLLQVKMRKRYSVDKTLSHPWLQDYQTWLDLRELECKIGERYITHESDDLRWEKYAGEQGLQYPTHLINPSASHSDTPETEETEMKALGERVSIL

[20] = biological target: T5, Serine/threonine-protein kinase D1 (Homo sapiens); settings: at 10 µM

Chain of Protein kinase C eta type (Homo sapiens) (P24723 whole entry): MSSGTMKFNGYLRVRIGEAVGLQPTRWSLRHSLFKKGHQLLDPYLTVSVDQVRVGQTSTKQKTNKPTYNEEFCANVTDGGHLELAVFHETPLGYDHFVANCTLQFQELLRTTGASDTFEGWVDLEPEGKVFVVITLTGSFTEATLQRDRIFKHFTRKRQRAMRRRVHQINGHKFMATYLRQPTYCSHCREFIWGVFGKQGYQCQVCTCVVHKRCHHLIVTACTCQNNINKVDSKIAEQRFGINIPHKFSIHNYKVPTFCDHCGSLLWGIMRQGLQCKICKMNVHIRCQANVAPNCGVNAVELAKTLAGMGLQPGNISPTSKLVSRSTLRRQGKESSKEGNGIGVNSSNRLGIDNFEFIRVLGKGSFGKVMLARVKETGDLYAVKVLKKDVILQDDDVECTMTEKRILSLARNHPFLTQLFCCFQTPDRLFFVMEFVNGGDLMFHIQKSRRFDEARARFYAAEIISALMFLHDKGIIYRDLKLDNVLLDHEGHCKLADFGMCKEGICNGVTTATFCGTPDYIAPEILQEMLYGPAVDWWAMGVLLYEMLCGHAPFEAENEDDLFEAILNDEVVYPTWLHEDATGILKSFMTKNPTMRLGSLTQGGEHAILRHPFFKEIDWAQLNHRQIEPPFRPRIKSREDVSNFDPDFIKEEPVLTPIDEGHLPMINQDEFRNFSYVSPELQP
Chain of Protein kinase C theta type (Homo sapiens) (Q04759 whole entry, looked up): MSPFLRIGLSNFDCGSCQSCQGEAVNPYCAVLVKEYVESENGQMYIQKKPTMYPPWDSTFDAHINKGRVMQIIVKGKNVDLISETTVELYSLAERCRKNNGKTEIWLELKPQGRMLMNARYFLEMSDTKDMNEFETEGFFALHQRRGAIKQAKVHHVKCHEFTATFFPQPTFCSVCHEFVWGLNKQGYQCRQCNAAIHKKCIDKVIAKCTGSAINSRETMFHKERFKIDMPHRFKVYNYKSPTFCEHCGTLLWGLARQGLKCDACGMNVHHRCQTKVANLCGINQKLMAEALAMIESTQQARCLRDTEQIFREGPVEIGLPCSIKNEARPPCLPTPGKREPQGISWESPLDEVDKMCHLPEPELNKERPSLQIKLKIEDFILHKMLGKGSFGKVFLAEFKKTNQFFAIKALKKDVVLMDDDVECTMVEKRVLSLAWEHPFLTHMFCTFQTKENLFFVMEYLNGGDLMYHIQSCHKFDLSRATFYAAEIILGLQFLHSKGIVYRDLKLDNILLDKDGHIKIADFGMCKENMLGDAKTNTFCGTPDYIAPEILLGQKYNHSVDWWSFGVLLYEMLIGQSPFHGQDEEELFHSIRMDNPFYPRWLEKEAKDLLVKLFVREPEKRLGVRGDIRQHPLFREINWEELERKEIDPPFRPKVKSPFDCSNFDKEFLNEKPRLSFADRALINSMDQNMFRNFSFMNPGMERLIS
Chain of Homeodomain-interacting protein kinase 3 (Homo sapiens) (Q9H422 whole entry, looked up): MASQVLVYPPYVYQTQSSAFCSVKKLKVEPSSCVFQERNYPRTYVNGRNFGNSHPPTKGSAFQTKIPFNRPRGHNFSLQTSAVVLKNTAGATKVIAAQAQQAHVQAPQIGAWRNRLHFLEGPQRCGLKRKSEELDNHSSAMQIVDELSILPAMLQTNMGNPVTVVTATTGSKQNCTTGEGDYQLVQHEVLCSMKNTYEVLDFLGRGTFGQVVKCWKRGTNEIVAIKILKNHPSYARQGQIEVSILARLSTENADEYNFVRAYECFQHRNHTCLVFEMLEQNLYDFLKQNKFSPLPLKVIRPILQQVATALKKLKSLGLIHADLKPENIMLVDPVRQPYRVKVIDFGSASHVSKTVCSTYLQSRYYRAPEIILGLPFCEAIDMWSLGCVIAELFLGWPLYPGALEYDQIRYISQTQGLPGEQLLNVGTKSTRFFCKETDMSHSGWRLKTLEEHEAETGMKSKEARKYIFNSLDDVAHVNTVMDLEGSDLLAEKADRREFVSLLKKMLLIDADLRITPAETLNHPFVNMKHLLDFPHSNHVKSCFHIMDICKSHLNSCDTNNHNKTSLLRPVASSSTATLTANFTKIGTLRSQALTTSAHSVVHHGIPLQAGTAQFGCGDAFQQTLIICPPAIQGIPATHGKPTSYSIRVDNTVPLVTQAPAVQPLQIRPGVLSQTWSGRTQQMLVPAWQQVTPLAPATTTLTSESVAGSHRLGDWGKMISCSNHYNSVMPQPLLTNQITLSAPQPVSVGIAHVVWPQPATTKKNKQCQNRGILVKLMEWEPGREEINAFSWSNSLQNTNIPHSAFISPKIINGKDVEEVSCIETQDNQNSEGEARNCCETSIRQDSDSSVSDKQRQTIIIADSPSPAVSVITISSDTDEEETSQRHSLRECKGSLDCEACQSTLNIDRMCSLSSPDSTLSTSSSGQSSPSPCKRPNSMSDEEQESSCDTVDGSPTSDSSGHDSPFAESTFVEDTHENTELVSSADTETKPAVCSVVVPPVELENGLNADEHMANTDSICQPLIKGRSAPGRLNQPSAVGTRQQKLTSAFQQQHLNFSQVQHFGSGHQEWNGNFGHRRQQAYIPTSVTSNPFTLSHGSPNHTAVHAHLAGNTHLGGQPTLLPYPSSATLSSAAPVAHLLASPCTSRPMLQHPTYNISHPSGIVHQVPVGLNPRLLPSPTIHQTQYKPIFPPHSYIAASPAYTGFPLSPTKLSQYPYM
Chain of Tyrosine-protein kinase HCK (Homo sapiens) (P08631 2-526 limits assumed): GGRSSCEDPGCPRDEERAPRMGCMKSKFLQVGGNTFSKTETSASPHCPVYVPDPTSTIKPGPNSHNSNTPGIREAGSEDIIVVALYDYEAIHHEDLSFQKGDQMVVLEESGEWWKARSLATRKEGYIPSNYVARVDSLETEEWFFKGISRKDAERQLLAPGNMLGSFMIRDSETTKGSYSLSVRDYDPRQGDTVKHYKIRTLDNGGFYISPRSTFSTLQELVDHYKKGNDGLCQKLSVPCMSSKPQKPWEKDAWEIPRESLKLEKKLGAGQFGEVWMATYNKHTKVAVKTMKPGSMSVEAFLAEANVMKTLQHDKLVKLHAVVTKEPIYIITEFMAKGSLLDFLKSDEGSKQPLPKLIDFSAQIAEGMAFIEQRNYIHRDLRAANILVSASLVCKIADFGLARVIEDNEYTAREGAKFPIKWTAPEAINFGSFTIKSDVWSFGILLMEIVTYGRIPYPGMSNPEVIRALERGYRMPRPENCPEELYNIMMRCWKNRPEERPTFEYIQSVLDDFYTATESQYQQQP
Chain of Insulin-like growth factor 1 receptor (Homo sapiens) (P08069 31-736 limits assumed): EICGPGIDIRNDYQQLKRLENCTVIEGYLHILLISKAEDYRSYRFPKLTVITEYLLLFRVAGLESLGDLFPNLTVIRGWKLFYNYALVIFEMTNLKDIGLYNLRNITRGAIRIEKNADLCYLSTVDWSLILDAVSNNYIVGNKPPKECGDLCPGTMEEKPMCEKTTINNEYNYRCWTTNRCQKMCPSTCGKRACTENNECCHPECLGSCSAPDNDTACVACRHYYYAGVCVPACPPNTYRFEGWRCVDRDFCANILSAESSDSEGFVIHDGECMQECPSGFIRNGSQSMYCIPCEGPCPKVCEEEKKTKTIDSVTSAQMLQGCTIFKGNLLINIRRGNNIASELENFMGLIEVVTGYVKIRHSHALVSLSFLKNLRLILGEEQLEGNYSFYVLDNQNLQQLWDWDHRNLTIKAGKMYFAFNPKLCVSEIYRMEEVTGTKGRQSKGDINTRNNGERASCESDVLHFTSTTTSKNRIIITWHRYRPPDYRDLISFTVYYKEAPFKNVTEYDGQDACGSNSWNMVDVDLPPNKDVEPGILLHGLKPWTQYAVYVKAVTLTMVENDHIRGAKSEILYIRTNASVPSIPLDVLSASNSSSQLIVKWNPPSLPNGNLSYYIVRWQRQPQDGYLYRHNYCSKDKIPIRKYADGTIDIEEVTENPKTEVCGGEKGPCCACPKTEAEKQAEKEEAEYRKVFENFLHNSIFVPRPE
Chain of Insulin-like growth factor 1 receptor (Homo sapiens) (P08069 741-1367 limits assumed): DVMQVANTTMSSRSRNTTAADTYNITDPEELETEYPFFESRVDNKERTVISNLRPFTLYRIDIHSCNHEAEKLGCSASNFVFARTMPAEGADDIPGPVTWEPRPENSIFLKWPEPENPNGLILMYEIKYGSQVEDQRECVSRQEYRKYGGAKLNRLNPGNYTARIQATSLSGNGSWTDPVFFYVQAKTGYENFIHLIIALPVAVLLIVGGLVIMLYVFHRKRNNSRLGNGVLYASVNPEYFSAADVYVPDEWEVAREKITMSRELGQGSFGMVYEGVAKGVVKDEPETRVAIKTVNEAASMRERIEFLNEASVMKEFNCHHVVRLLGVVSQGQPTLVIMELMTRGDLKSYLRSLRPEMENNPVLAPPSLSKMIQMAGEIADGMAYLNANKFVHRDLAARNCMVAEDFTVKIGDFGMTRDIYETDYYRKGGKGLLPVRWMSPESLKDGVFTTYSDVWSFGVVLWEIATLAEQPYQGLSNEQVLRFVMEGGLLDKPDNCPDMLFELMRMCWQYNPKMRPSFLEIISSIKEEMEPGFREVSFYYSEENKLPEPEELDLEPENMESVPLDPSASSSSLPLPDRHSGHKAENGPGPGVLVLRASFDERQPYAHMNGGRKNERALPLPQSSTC

Structure (SMILES)	residual activity [1] [%]	residual activity [2] [%]	residual activity [3] [%]	residual activity [4] [%]	residual activity [5] [%]	residual activity [6] [%]	residual activity [7] [%]	residual activity [8] [%]	residual activity [9] [%]	residual activity [10] [%]	residual activity [11] [%]	residual activity [12] [%]	residual activity [13] [%]	residual activity [14] [%]	residual activity [15]	residual activity [16] [%]	residual activity [17] [%]	residual activity [18] [%]	residual activity [19] [%]	residual activity [20] [%]
c1ccc(-c2cnc(Nc3ccc(OCCN4CCCC4)cc3)s2)cc1	31	77	51	57	24	71	11	119	108	109	115	102	–	–	–	–	–	–	–	–
Nc1ncnc2c1c(-c1ccc(Oc3ccccc3)cc1)cn2C1CCCC1	97	90	44	2	1	1	-2	127	119	107	94	109	95	67	87% (inactive)	76	93	95	–	–
COc1ccc2c(c1)c(C1=C(c3c[nH]c4ccccc34)C(=O)NC1=O)cn2CCCN(C)C	22	98	56	65	53	98	72	134	104	27	3	1	10	2	–	62	98	102	108	58
O=c1cc(N2CCOCC2)oc2c1ccc1ccccc12	21	74	26	85	77	101	110	–	–	91	94	105	94	79	85% (inactive)	97	100	94	77	79
